PubChem BioAssay AID1159580 (chemical genetic matrix, 2015)
Among all 5,500 compounds or so, about 2,000 (36%) were called active. Another 18% or so got no clear call; they are omitted. Cut-off read from the data, not from the text of the source: active = normalized growth mostly below about 0.91 (no sharp cut-off); inconclusive = no clear call, values can overlap the other calls; inactive = mostly above about 0.92. This is one part of the list.

Test: chemical genetic growth profiling, strain panel (AID 1159580);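 note: tested at 20 µM; growth read once vehicle control cultures reached saturation at 30 °C; 1 = growth at the plate median or of vehicle wells; lower values mean less growth of the strain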
Conditions: growth OD
[1] = S. cerevisiae deletion strains, locus YAL013W, strain DEP1, stronger effect = lower value
[2] = S. cerevisiae deletion strains, locus YBR229C, strain ROT2, stronger effect = lower value
[3] = S. cerevisiae deletion strains, locus YDL101C, strain DUN1, stronger effect = lower value
[4] = S. cerevisiae deletion strains, locus YDR150W, strain NUM1, stronger effect = lower value
[5] = S. cerevisiae deletion strains, locus YEL061C, strain CIN8, stronger effect = lower value
[6] = S. cerevisiae deletion strains, locus YGR078C, strain PAC10, stronger effect = lower value
[7] = S. cerevisiae deletion strains, locus YHR030C, strain SLT2, stronger effect = lower value
[8] = S. cerevisiae deletion strains, locus YJR043C, strain POL32, stronger effect = lower value
[9] = S. cerevisiae deletion strains, locus YJR075W, strain HOC1, stronger effect = lower value
[10] = S. cerevisiae deletion strains, locus YKL190W, strain CNB1, stronger effect = lower value
[11] = S. cerevisiae deletion strains, locus YLR039C, strain RIC1, stronger effect = lower value
[12] = S. cerevisiae deletion strains, locus YLR262C, strain YPT6, stronger effect = lower value
[13] = S. cerevisiae deletion strains, locus YMR263W, strain SAP30, stronger effect = lower value
[14] = S. cerevisiae deletion strains, locus YMR307W, strain GAS1, stronger effect = lower value
[15] = S. cerevisiae deletion strains, locus YNL153C, strain GIM3, stronger effect = lower value
[16] = S. cerevisiae deletion strains, locus YNL322C, strain KRE1, stronger effect = lower value
[17] = S. cerevisiae deletion strains, locus YOL006C, strain TOP1, stronger effect = lower value
[18] = S. cerevisiae deletion strains, locus YPL055C, strain LGE1, stronger effect = lower value
[19] = S. cerevisiae deletion strains, locus YPL241C, strain CIN2, stronger effect = lower value

Measured: normalized growth

O=C(O)c1nccnc1C(=O)O
inactive: [1] 0.993 | [2] 0.991 | [3] 0.988 | [4] 0.924 | [5] 0.994 | [6] 1 | [7] 1.02 | S. cerevisiae deletion strains, locus YHR087W, strain rtc3, stronger effect = lower value 1.02 | [8] 0.972 | [9] 0.988 | [10] 1.01 | [11] 1.01 | S. cerevisiae deletion strains, locus YLR058C, strain SHM2 (second series), stronger effect = lower value 1.01 | S. cerevisiae deletion strains, locus YLR085C, strain ARP6, stronger effect = lower value 1.01 | [12] 1.03 | S. cerevisiae deletion strains, locus YML094W, strain GIM5, stronger effect = lower value 1.01 | S. cerevisiae deletion strains, locus YMR219W, strain ESC1, stronger effect = lower value 1.01 | [13] 0.991 | [14] 0.992 | [15] 1 | S. cerevisiae deletion strains, locus YNL298W, strain CLA4 (second series), stronger effect = lower value 1.01 | [16] 1.01 | S. cerevisiae deletion strains, locus YNR030W, strain Alg12, stronger effect = lower value 1.05 | [17] 1.06 | [18] 0.951 | [19] 1.01 | S. cerevisiae deletion strains, locus YPR135W, strain CTF4, stronger effect = lower value 1.05

COP(=O)(OC)OC(Br)C(Cl)(Cl)Br (stereo not drawn)
inactive: [1] 0.966 | S. cerevisiae deletion strains, locus YBR021W, strain FUR4, stronger effect = lower value 1.04 | [2] 0.947 | S. cerevisiae deletion strains, locus YCL029C, strain bik1, stronger effect = lower value 0.997 | S. cerevisiae deletion strains, locus YDL035C, strain GPR1, stronger effect = lower value 0.984 | S. cerevisiae deletion strains, locus YDL074C, strain BRE1, stronger effect = lower value 0.961 | [3] 0.988 | S. cerevisiae deletion strains, locus YDL134C, strain PPH21, stronger effect = lower value 0.994 | S. cerevisiae deletion strains, locus YDL185W, strain tfp1, stronger effect = lower value 0.989 | S. cerevisiae deletion strains, locus YDL192W, strain arf1, stronger effect = lower value 1 | S. cerevisiae deletion strains, locus YDR101C, strain arx1, stronger effect = lower value 0.999 | [4] 0.984 | S. cerevisiae deletion strains, locus YDR162C, strain NBP2, stronger effect = lower value 0.988 | S. cerevisiae deletion strains, locus YDR318W, strain mcm21, stronger effect = lower value 1 | S. cerevisiae deletion strains, locus YDR388W, stronger effect = lower value 1.01 | S. cerevisiae deletion strains, locus YDR502C, strain sam2, stronger effect = lower value 1 | [5] 0.993 | S. cerevisiae deletion strains, locus YER110C, stronger effect = lower value 0.993 | S. cerevisiae deletion strains, locus YER155C, strain BEM2, stronger effect = lower value 1 | S. cerevisiae deletion strains, locus YER167W, strain BCK2, stronger effect = lower value 0.981 | S. cerevisiae deletion strains, locus YGL078C, strain dbp3, stronger effect = lower value 1.01 | S. cerevisiae deletion strains, locus YGL086W, strain mad1, stronger effect = lower value 0.989 | S. cerevisiae deletion strains, locus YGL248W, strain PDE1, stronger effect = lower value 0.968 | [6] 0.987 | S. cerevisiae deletion strains, locus YGR135W, strain pre9, stronger effect = lower value 1.01 | S. cerevisiae deletion strains, locus YGR229C, strain SMI1, stronger effect = lower value 0.996 | S. cerevisiae deletion strains, locus YGR252W, strain gcn5, stronger effect = lower value 1.06 | [7] 1.01 | S. cerevisiae deletion strains, locus YHR079C, strain IRE1 (second series), stronger effect = lower value 0.995 | S. cerevisiae deletion strains, locus YHR094C, strain hxt1, stronger effect = lower value 1.01 | S. cerevisiae deletion strains, locus YHR129C, strain ARP1, stronger effect = lower value 0.969 | S. cerevisiae deletion strains, locus YHR200W, strain rpn10, stronger effect = lower value 0.997 | S. cerevisiae deletion strains, locus YIL066C, strain RNR3, stronger effect = lower value 0.984 | S. cerevisiae deletion strains, locus YIL073C, strain SPO22, stronger effect = lower value 1.06 | S. cerevisiae deletion strains, locus YIL125W, strain kgd1, stronger effect = lower value 1 | S. cerevisiae deletion strains, locus YIR030C, strain dcg1, stronger effect = lower value 1.01 | S. cerevisiae deletion strains, locus YJL095W, strain BCK1, stronger effect = lower value 1 | S. cerevisiae deletion strains, locus YJL134W, strain LCB3, stronger effect = lower value 0.994 | S. cerevisiae deletion strains, locus YJL168C, strain set2, stronger effect = lower value 0.997 | S. cerevisiae deletion strains, locus YJL187C, strain SWE1 (second series), stronger effect = lower value 0.965 | [8] 0.999 | [9] 0.964 | S. cerevisiae deletion strains, locus YKL009W, strain mrt4, stronger effect = lower value 0.948 | S. cerevisiae deletion strains, locus YKL068W, stronger effect = lower value 0.995 | S. cerevisiae deletion strains, locus YKL085W, strain MDH1 (second series), stronger effect = lower value 1.01 | S. cerevisiae deletion strains, locus YKL085W, strain MDH1, stronger effect = lower value 1.01 | [10] 0.997 | S. cerevisiae deletion strains, locus YKR001C, strain vps1, stronger effect = lower value 1.01 | [11] 0.997 | S. cerevisiae deletion strains, locus YLR058C, strain SHM2, stronger effect = lower value 0.979 | S. cerevisiae deletion strains, locus YLR102C, strain apc9, stronger effect = lower value 0.994 | [12] 0.99 | S. cerevisiae deletion strains, locus YLR268W, strain sec22, stronger effect = lower value 1.01 | S. cerevisiae deletion strains, locus YLR330W, strain CHS5, stronger effect = lower value 0.988 | S. cerevisiae deletion strains, locus YLR342W, strain FKS1 (second series), stronger effect = lower value 0.98 | S. cerevisiae deletion strains, locus YLR371W, strain rom2, stronger effect = lower value 0.999 | S. cerevisiae deletion strains, locus YLR418C, strain cdc73, stronger effect = lower value 0.987 | S. cerevisiae deletion strains, locus YML016C, strain PPZ1, stronger effect = lower value 0.989 | S. cerevisiae deletion strains, locus YML032C, strain rad52, stronger effect = lower value 1.01 | S. cerevisiae deletion strains, locus YML124C, strain tub3, stronger effect = lower value 1.01 | S. cerevisiae deletion strains, locus YMR078C, strain ctf18, stronger effect = lower value 1.02 | S. cerevisiae deletion strains, locus YMR223W, strain ubp8, stronger effect = lower value 1 | [13] 0.989 | [14] 1.02 | S. cerevisiae deletion strains, locus YNL067W, strain RPL9B, stronger effect = lower value 0.974 | S. cerevisiae deletion strains, locus YNL128W, strain TEP1, stronger effect = lower value 0.957 | [15] 0.971 | S. cerevisiae deletion strains, locus YNL233W, strain BNI4, stronger effect = lower value 0.978 | S. cerevisiae deletion strains, locus YNL250W, strain rad50, stronger effect = lower value 0.999 | S. cerevisiae deletion strains, locus YNL271C, strain bni1, stronger effect = lower value 1.01 | S. cerevisiae deletion strains, locus YNL298W, strain CLA4, stronger effect = lower value 1.01 | S. cerevisiae deletion strains, locus YNL307C, strain MCK1, stronger effect = lower value 1.02 | [16] 0.987 | S. cerevisiae deletion strains, locus YNR052C, strain pop2, stronger effect = lower value 1.01 | [17] 1.04 | S. cerevisiae deletion strains, locus YOL012C, strain htz1 1.23 | S. cerevisiae deletion strains, locus YOL147C, strain pex11, stronger effect = lower value 1.01 | S. cerevisiae deletion strains, locus YOR061W, strain CKA2, stronger effect = lower value 0.973 | S. cerevisiae deletion strains, locus YOR069W, strain VPS5, stronger effect = lower value 0.998 | S. cerevisiae deletion strains, locus YOR136W, strain idh2, stronger effect = lower value 1 | S. cerevisiae deletion strains, locus YOR144C, strain elg1, stronger effect = lower value 1 | S. cerevisiae deletion strains, locus YOR184W, strain ser1, stronger effect = lower value 1.01 | S. cerevisiae deletion strains, locus YOR316C, strain cot1, stronger effect = lower value 0.992 | [18] 0.99 | [19] 0.998 | S. cerevisiae deletion strains, locus YPR119W, strain clb2, stronger effect = lower value 1.01 | S. cerevisiae deletion strains, locus YPR141C, strain kar3, stronger effect = lower value 0.993 | S. cerevisiae deletion strains, locus YPR163C, strain tif3, stronger effect = lower value 1 | S. cerevisiae deletion strains, locus YPR167C, strain met16, stronger effect = lower value 0.99 | S. cerevisiae deletion strains, strain wtn01, stronger effect = lower value 1 | S. cerevisiae strains, strain wild type, stronger effect = lower value 0.994
